Common to all, as to test: DAPPL (digital affinity profiling via proximity ligation, sequencing); 10 mM Tris-HCl pH 7.5, 50 mM NaCl, 1 mM DTT, 4% glycerol, room temperature, 30 min; GST-TFs on glutathione beads, 16-mer random dsDNA library, 0.1% formaldehyde crosslink after washing; high values mean tight binding
Holding throughout (conditions): protein: recombinant; tags: N-terminal GST; dsDNA, one strand shown

For one test, the target named is T1, ELK4 (Homo sapiens, UniProt P28324-2 1-405).
T1 sequence: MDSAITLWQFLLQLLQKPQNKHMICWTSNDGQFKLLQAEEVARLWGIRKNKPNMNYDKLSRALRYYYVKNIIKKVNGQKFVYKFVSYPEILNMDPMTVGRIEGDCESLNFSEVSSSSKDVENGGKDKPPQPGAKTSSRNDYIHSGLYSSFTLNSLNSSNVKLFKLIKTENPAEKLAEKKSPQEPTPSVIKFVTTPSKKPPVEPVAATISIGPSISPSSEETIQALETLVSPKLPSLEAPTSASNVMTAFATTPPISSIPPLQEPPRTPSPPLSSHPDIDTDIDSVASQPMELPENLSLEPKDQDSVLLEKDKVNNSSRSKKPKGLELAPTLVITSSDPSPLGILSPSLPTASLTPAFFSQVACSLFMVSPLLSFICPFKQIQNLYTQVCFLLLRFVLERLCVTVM
Summed up:
(§1)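 Sequencing on an Illumina NextSeq500 followed washing, crosslinking with 0.1% formaldehyde, proximity ligation (BsaI/T4 ligase, 1 h, 37 °C) and PCR amplification of pools that had been incubated for 30 min at room temperature with 200 nmole of a random double-stranded 16-mer DNA library in Tris/NaCl/DTT/glycerol buffer. Each pool held DNA-barcoded human transcription factors, expressed in yeast as GST fusions and captured on glutathione beads, plus a tag-only sample. Binding signal is a hexamer's read frequency for a factor divided by its frequency in the tag-only sample.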

For another test, the target named is T2, ELF3 (Homo sapiens, UniProt P78545 1-371).
T2 sequence: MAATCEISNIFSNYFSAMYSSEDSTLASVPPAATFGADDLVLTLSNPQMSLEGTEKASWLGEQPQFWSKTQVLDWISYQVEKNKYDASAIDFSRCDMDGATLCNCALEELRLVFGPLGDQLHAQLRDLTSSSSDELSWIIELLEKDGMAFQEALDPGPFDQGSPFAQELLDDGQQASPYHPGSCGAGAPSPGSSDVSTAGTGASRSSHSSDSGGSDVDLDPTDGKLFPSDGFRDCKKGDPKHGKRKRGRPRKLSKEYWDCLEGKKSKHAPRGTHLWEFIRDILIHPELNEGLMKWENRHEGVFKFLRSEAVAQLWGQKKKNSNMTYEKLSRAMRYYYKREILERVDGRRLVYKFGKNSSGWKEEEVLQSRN
In short, it runs like this: as §1

The next test deals with ETV1 (Homo sapiens, UniProt P50549 1-477). In short, it runs like this:
as §1

The target in another test is T3, ERF (Homo sapiens, UniProt P50548 1-548).
T3 sequence: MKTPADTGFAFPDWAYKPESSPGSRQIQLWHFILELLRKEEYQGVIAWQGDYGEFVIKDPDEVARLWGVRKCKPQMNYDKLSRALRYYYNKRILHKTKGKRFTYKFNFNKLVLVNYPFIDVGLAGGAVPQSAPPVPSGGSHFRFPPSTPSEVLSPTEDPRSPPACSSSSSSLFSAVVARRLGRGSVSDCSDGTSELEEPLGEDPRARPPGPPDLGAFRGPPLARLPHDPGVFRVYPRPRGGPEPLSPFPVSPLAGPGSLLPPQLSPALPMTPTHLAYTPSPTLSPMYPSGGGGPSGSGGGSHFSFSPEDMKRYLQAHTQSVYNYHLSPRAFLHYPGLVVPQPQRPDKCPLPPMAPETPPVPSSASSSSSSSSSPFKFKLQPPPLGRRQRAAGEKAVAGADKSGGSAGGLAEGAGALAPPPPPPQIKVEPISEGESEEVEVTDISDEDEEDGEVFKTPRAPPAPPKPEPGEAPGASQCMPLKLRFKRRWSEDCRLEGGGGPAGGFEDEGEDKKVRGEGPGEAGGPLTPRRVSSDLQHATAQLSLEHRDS
Summed up:
as §1

The next test addresses T4, ETV3L (Homo sapiens, UniProt Q6ZN32 1-361).
T4 sequence: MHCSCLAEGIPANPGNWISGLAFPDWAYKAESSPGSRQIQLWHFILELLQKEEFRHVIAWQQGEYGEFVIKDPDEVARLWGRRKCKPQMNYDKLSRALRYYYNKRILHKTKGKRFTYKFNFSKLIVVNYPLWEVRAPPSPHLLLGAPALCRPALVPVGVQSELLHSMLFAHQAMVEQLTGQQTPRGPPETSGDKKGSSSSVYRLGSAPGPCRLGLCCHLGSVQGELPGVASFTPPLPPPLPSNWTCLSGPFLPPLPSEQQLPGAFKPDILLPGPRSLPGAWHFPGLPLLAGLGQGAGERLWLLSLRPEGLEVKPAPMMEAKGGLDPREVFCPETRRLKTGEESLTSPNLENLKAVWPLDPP
In short, it runs like this:
as §1

The next test addresses T5, ETS2 (Homo sapiens, UniProt P15036 1-469).
T5 sequence: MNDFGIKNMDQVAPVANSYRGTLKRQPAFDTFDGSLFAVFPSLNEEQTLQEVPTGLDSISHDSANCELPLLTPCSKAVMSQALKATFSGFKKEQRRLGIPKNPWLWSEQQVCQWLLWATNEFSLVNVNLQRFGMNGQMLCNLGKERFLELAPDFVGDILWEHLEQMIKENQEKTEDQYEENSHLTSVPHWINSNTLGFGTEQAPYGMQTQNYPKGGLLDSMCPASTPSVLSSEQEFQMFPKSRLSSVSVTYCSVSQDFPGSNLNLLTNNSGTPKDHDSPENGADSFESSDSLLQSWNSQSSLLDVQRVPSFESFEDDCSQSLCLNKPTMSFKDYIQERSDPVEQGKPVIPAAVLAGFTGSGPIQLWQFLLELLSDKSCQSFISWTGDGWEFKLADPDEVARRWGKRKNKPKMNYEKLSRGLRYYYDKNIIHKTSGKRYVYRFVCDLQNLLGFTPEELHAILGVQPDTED
Summed up: as §1

Another test deals with T6, SPDEF (Homo sapiens, UniProt O95238 1-335).
T6 sequence: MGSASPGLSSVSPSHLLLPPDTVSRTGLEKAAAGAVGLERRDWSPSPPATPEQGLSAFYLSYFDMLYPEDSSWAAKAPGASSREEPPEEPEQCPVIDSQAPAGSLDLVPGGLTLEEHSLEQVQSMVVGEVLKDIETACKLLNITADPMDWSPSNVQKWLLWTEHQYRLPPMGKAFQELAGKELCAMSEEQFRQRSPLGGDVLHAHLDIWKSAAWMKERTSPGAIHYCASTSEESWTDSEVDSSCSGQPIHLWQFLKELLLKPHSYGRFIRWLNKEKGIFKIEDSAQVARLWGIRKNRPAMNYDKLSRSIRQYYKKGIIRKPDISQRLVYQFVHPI
In short, it runs like this:
as §1

In the next test the target is T7, ETV7 (Homo sapiens, UniProt Q9Y603 1-341).
T7 sequence: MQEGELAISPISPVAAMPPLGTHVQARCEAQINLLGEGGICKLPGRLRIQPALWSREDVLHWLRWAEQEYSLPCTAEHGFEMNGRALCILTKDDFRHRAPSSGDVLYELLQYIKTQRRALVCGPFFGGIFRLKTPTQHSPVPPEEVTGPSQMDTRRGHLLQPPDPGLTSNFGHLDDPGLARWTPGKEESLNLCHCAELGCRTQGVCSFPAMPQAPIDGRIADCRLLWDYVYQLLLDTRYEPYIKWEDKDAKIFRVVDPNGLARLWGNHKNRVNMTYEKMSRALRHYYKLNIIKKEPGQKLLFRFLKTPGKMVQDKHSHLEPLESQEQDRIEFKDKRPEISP
Summed up: as §1

The target of the next test is T8, ETV3 (Homo sapiens, UniProt P41162-2 1-143).
T8 sequence: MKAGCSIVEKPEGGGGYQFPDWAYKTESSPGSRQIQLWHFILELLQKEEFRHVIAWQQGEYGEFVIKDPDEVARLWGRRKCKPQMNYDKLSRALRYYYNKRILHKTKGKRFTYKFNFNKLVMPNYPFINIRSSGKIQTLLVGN
In short, it runs like this: as §1

Another test addresses ETV6 (Homo sapiens, UniProt P41212 1-452). Summed up:
as §1

Chain of ETV6 (P41212 whole entry): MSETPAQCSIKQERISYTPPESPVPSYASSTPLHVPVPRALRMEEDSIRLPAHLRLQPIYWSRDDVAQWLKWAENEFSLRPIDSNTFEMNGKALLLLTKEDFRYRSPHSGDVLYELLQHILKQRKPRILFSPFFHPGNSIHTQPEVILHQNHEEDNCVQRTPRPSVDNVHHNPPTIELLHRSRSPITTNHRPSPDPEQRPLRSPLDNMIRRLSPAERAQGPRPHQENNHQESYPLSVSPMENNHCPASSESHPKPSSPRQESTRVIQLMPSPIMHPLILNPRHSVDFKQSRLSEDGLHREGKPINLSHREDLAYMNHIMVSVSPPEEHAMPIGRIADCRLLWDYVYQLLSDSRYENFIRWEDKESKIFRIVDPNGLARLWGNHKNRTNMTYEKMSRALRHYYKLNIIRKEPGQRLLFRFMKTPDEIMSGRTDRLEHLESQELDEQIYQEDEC
Chain of ETV1 (P50549 whole entry): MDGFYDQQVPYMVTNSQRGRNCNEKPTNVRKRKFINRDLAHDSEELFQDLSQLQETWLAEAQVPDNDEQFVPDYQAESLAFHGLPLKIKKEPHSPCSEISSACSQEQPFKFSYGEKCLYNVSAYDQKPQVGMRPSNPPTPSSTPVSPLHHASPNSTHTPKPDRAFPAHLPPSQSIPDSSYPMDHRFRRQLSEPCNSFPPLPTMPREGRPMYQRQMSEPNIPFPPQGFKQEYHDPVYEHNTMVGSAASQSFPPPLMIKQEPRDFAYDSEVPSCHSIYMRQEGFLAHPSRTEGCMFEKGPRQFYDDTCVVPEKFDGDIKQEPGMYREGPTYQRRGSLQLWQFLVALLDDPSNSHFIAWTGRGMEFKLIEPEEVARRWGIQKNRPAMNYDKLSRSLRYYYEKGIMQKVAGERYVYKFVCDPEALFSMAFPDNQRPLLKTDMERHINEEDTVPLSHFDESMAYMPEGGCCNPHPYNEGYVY

On to GGACTT, for which the binding signal in the test with ELK4 is 1.08 fold enrichment (6-mer frequency, TF over GST control); with ELF3, 1.06 fold enrichment (6-mer frequency, TF over GST control); with ETV1, 1.22 fold enrichment (6-mer frequency, TF over GST control); with ERF, 1.01 fold enrichment (6-mer frequency, TF over GST control); with ETV3L it was 1.1 fold enrichment (6-mer frequency, TF over GST control); with ETS2 it was 1.13 fold enrichment (6-mer frequency, TF over GST control). Besides, the binding signal with SPDEF was 1.08 fold enrichment (6-mer frequency, TF over GST control); with ETV7, 1.13 fold enrichment (6-mer frequency, TF over GST control); in the test with ETV3, 1.27 fold enrichment (6-mer frequency, TF over GST control); in the test with ETV6, 1.13 fold enrichment (6-mer frequency, TF over GST control).

Source of the values: article PMC7862700, “An all-to-all approach to the identification of sequence-specific readers for epigenetic DNA modifications on cytosine”.
